# Values without a mark were called inactive. The rule behind the calls is not given here.
# Biological target: Bifunctional epoxide hydrolase 2 (Homo sapiens) (UniProt P34913)
# Experiment: sEH inhibitor concentration-response potency, dose response, biochemical, human sEH, fluorescence, Infinite200 (AID 1026)
# Settings: recombinant human sEH, fluorogenic substrate, at 0.2 µM, stronger effect = higher value
# Chain of Bifunctional epoxide hydrolase 2 (Homo sapiens) (P34913 whole entry, looked up): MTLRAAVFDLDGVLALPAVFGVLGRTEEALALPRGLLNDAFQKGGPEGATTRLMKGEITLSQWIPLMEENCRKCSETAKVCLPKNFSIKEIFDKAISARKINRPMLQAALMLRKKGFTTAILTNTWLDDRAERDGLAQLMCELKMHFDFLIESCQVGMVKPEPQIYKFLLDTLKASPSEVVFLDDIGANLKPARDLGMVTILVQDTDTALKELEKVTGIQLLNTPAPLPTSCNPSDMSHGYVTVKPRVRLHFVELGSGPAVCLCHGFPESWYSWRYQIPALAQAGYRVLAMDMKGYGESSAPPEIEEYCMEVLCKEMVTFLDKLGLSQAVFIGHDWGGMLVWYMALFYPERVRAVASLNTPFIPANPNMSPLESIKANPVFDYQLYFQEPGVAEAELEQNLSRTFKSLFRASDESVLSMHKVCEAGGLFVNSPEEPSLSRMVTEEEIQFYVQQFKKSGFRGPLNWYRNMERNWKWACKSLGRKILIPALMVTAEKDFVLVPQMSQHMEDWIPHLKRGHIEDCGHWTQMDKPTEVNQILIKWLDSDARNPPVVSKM
row,Compound,inhibition [%]
1,Cc1nn(Cc2ccccc2Cl)c(C)c1NC(=O)NC12CC3CC(CC(C3)C1)C2,66
2,O=C(CCC1CCCCC1)NNC(=O)NC12CC3CC(CC(C3)C1)C2,59.2
3,COCCNC(=O)CN1CCC(NC(=O)Nc2ccc(C(F)(F)F)cc2)CC1,54.7
4,O=C(NCC1CCCC(CNC(=O)N2CCc3ccccc32)C1)N1CCc2ccccc21 (centres undefined),60.4
5,O=C(NCCC1=CCCCC1)NC1CCCCC1,70.5
6,O=C(Nc1ccc(N2CCOCC2)cc1)Nc1ccc(Cl)c(Cl)c1,40
7,O=C(NC1CCCCCCC1)C1CCN(c2nc3ccccc3o2)CC1,73.5
8,CC(NC(=O)NC12CC3CC(CC(C3)C1)C2)C1CCCO1 (centres undefined),71.5
9,COC(=O)[C@@H](NC(=O)NCc1ccccc1Cl)C(C)C,61.5
10,O=C(NCCC1=CCCCC1)c1ccc2c(c1)N(Cc1ccccc1)C(=O)CS2,52.3
11,CCCOc1cccc(/C=N/NC(=O)c2csc(C)c2C)c1,49.7
12,C=CCN1C(=O)CSc2ccc(C(=O)NCCC3=CCCCC3)cc21,55.8
13,CC(Cc1cccs1)NC(=O)NC1CCCCC1 (centres undefined),57.2
14,Cc1ccc2c(c1)nnn2C1CCN(C(=O)NC23CC4CC(CC(C4)C2)C3)CC1,60.5
15,Cc1cc2nc(-c3ccc(SCC(=O)N4CCc5ccccc54)nc3)[nH]c2cc1C,56.7
16,Cc1noc(C)c1COc1cccc(C(=O)NCc2ccccc2Cl)c1,52.4
17,Cc1cc2nc(-c3ccc(SCC(=O)N4CCN(C(=O)c5ccco5)CC4)nc3)[nH]c2cc1C,48
18,O=C(Nc1ccc(F)c(F)c1)NC1CCCCC1,55.5
19,O=C1CSc2ccc(C(=O)NCCC3=CCCCC3)cc2N1,51.9
20,COc1ccc(CNC(=O)/C=C/c2cc3c(cc2Br)OCO3)cc1,58.5

row,Compound,inhibition [%]
1,Cc1ccc(-n2nnnc2SCC(=O)NCCC2=CCCCC2)c(C)c1,41.9
2,COc1ccc(OC)c(/C=N/NC(=O)c2csc3ccccc23)c1,51.1
3,COc1cccc(CNC(=O)C2CCC(CNS(=O)(=O)c3cccc4nsnc34)CC2)c1 (centres undefined),50.1
4,O=C(/C=C/c1cc2c(cc1Br)OCO2)NCc1ccc(Cl)cc1,60.5
5,CCCCCC(=O)Nc1ccc2oc(-c3cncc(Br)c3)nc2c1,51.2
6,O=C(Nc1ccc2c(c1)nc1n2CCN(Cc2ccccc2)C1)NC1CCCCC1,58.4
7,CCN(CCNC(=O)Nc1ccc(Cl)cc1)c1ccccc1,39.1
8,O=C(NCc1ccc(N2CCCC2=O)cc1)NC1CCCCC1,47.5
9,CCn1nc(CC(=O)Nc2ccc(-n3cnnn3)c(C)c2)c2ccccc2c1=O,48.9
10,COc1ccccc1NS(=O)(=O)c1cccc(C(=O)NN)c1,42.3
11,Cc1ccc(N(CC(=O)NC2CCCCC2)C(=O)c2ccc(C)s2)cc1,43.7
12,CCOc1ccc(NC(=O)NCC2CCN(c3ccc(OC)cc3)C2)cc1 (centres undefined),26.9
13,O=C(COc1c(F)c(F)c(C(F)(F)F)c(F)c1F)Nc1ccc(N2CCOCC2)c(Cl)c1,49.2
14,CC1CCCCN1C(=O)NC12CC3CC(CC(C3)C1)C2 (centres undefined),16.8
15,Cc1cc(N2CCCC(C(=O)Nc3ccc4c(c3)CCC4)C2)n2ncnc2n1 (centres undefined),50.2
16,CC1CCCN(S(=O)(=O)c2ccc(NC(=O)c3cccc(-n4cnnn4)c3)cc2)C1 (centres undefined),59
17,O=C(N[C@@H](Cc1ccccc1)C(=O)NC1CCCCCC1)c1ccco1,36.3
18,O=C(NC12CC3CC(CC(C3)C1)C2)N1CCC(O)(c2ccc3c(c2)OCO3)CC1,46
19,CCC(C)[C@H](NC(=O)NCc1ccccc1Cl)C(=O)OC (some centres undefined),48.1

# Source: PubChem BioAssay AID1026 (Columbia University Molecular Screening Center, 2008)
